# Laboratory results as given in the supplement of paper PMC3545927.
# This is one part of the list. The true hit rate is not given.
# Target: furin, P09958
# Assay: furin cleavage Z-score vs untreated control; higher = more cleavage, active = 3.5 or more, inactive = 1 or less, 8 variable residues between constant flanks
# In short: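 Purified furin cleaved 8-mer peptides that were fused to a cDNA oligonucleotide and held on magnetic beads by their N-terminus. Each 0.01 ml reaction used a 1:10 enzyme:substrate ratio in 50 mM HEPES pH 7.5 with CaCl2 and NaCl and ran 7.5, 15 or 30 min. Released DNA was adapter-tagged by PCR and sequenced, and read counts gave abundance. The cleavage Z-score came from log counts against furin-free reactions, lowess-adjusted and scaled by median absolute deviation.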
# furin, P09958, sequence (P09958 whole entry): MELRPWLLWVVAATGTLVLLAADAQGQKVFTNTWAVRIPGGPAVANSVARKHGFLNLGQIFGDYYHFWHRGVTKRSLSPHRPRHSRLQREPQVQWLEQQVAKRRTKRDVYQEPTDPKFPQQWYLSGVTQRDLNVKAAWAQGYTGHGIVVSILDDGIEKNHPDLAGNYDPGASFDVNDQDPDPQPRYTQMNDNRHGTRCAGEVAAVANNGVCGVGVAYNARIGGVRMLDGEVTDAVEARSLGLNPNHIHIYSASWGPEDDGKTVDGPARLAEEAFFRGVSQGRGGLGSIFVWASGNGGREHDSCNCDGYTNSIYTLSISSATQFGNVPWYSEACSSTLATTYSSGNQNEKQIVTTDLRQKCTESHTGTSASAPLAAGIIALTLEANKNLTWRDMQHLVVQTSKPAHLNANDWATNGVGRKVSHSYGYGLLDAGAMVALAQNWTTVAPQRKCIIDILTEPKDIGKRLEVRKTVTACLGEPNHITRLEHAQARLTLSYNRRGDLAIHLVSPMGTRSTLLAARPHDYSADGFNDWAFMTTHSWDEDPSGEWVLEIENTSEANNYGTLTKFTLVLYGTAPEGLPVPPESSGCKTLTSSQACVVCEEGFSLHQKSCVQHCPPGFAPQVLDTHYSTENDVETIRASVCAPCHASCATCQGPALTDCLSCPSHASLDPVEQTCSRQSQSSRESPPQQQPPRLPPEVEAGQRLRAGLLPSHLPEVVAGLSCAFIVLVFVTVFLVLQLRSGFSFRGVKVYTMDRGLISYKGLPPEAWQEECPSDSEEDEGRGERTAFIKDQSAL
Sequence,furin cleavage Z-score (7.5 min),furin cleavage Z-score (15 min),furin cleavage Z-score (30 min)
CASTPCSAELAGNASASA [HC2552],-0.156 (inactive),0.767 (inactive),0.789 (inactive)
CAGLEVVTSTAGNASASA [HC2276],1.36,-0.694 (inactive),-0.958 (inactive)
CASILGIGTVAGNASASA [HC823],-0.809 (inactive),0.141 (inactive),-0.562 (inactive)
CAAYAQQTRGAGNASASA [HC676],0.0125 (inactive),0.047 (inactive),1.9
CAKAVDFIPVAGNASASA [HC756],-0.823 (inactive),-0.464 (inactive),-0.656 (inactive)
CATPGLPVCQAGNASASA [HC933],0.0348 (inactive),-0.269 (inactive),0.151 (inactive)
CATPQRLRRQAGNASASA [FS-570],7.8 (active),8.92 (active),4.33 (active)
CAEVVTSTWFAGNASASA [HC2247],-0.0997 (inactive),1.76,0.942 (inactive)
CARFLRHTGRAGNASASA [FS-1701],2.28,1.08,0.702 (inactive)
CAAMRRLKRRAGNASASA [FS-1304],8.73 (active),7.83 (active),8.17 (active)
CAREQRERRRAGNASASA [FS-1155],0.997 (inactive),2.01,2.01
CAETRRERRRAGNASASA [FS-1121],3.87 (active),4.13 (active),4.7 (active)
CAIFLRLKRRAGNASASA [FS-800],3.63 (active),3.18,3.43
CALRRRLKRRAGNASASA [FS-361],7.56 (active),7.31 (active),5.73 (active)
CASDVVCCSMAGNASASA [HC2117],1.61,-1.16 (inactive),0.074 (inactive)
CAMEEGSQHLAGNASASA [HC2],-0.0457 (inactive),-0.462 (inactive),1.87
CAYVTGMTTDAGNASASA [HC1211],-0.923 (inactive),-0.868 (inactive),-1.18 (inactive)
CAQDAVSRTQAGNASASA [HC900],-0.887 (inactive),-1.13 (inactive),-1.41 (inactive)
CADLEVVTSTAGNASASA [HC2271],-1.06 (inactive),0.142 (inactive),-0.409 (inactive)
CAGYIPLVGAAGNASASA [HC228],-0.438 (inactive),-0.464 (inactive),-0.124 (inactive)
CALRRRMRRRAGNASASA [FS-1368],3.44,4.48 (active),4.37 (active)
CALEHRRMRRAGNASASA [FS-349],11 (active),10.5 (active),9.29 (active)
CASTPCSAGLAGNASASA [HC2556],-0.924 (inactive),-0.11 (inactive),-0.471 (inactive)
CAWEECSQHLAGNASASA [HC1668],2.53,0.743 (inactive),0.0767 (inactive)
CAGTPCSAHLAGNASASA [HC2476],-0.662 (inactive),-0.917 (inactive),-0.0259 (inactive)
CAATPCSGSWAGNASASA [HC1823],-0.934 (inactive),-0.493 (inactive),-0.88 (inactive)
CAEHVTSTWVAGNASASA [HC2175],-1.96 (inactive),1.55,0.829 (inactive)
